# Results from ChEMBL document CHEMBL4513216, “Probing the Open Global Health Chemical Diversity Library for Multistage-Active Starting Points for Next-Generation Antimalarials” (ACS Infect Dis, 2020).
# Out of some 69,000 compounds screened, about 8,600 (12%) showed an effect of 50% or more. Shown is part of a subset that was picked to be rich in strong results.
# System: Plasmodium berghei
# Assay: Screen against P. berghei liver stage (PbLuc), transformed with Luciferase, at 10uM
# Format: functional, HepG2
# Settings: tested at 10 uM
row,Compound,INHIBITION [%]
1,O=C(CNc1ccc(OC2CCOC2)cc1)NCc1ccc(F)cc1 (stereo not drawn),-68.6
2,Cc1nc(COC[C@@H]2CC[C@H]3NCC[C@H]3O2)cs1,55.6
3,CCOC(=O)N1C[C@@H]2CC[C@H]1CN(Cc1ccccc1)C2,12.8
4,CS(=O)(=O)N1C[C@@H](F)[C@@H](OCc2nc3ccccc3o2)C1,41.1
5,CC(C)NC(=O)N1CCCn2cnc(CN3CCCC3=O)c2C1,-12.2
6,CCC(Nc1nccc(C2CCCC2)n1)c1ccncc1 (stereo not drawn),84.1
7,CCOCCCNc1ncc(-c2onc(C)c2C)c(-c2ccco2)n1,27.465
8,CNc1ncc(CN(C)Cc2cc(O)c3cc(C)cc(C)c3n2)cn1,35.5
9,COc1ccc(Cn2cc(C(=O)N(C)Cc3cnccn3)nn2)cc1,21.5
10,COCCN(C)C[C@H]1C[C@H](CO)CN(C(=O)c2ccc(=O)n(C)c2)C1,50.7
11,CC(C)N(C)C(=O)c1ccc(CNc2ccncc2Cl)cc1,97.1
12,CN1CCC(O)(CNCc2ccc(F)c(C(F)(F)F)c2)CC1,48.4
13,O=C(c1ccc(-n2cccc2)c(F)c1)N1CCCN2CCCC2C1 (stereo not drawn),-33.9
14,Cc1nc(CN2C[C@@H](NS(=O)(=O)N(C)C)[C@H](C(C)C)C2)cs1,38.3
15,Cc1cc(N(C)C)nc(C2CCNC2)n1 (stereo not drawn),35
16,COC[C@H]1CC[C@H]2[C@H](CCN2S(=O)(=O)c2ccccc2)O1,4.68
17,COc1ccc(N2CCN(CC(O)c3ccc(C)cc3C)CC2)cc1 (stereo not drawn),41.6
18,Cc1cc(-c2c[nH]nc2C2CCCCN2C(=O)c2ccccc2)on1 (stereo not drawn),23
19,CNC(=O)c1cnc(C=Cc2ccc(O)c(OC)c2)s1,-84.4
20,Cc1ccc(N2CCC(c3cc(Cc4ccccc4)n[nH]3)CC2)nn1,20.9
21,N#Cc1ccc(CN2CCCC2Cn2cccn2)c(F)c1 (stereo not drawn),25.6
22,Cn1cnc(CNC(=O)c2ccccc2-n2cc(CN)cn2)c1,-5.71

row,Compound,INHIBITION [%]
1,Nc1nc(C2CCN(C(=O)c3cnco3)CC2)cs1,18.9
2,O=C(Nc1ccc(F)cc1-c1nc(C2CC2)no1)N1CC[C@@H](O)C1,42.1
3,Cn1cc(C#N)c(=O)n(CC(O)c2ccccc2F)c1=O (stereo not drawn),-4.185
4,Cc1nc(NC(=O)NC(CS(C)(=O)=O)c2ccccc2)sc1C (stereo not drawn),35.1
5,CNc1ccc(C)cc1C(=O)N1CCCC2(CCNC2)C1 (stereo not drawn),33.7
6,COCCC1(C(=O)O)CCCN(c2cc(C)c3ccccc3n2)C1 (stereo not drawn),20.2
7,Cc1noc(C)c1CNC(=O)Nc1ccc(N2CCOC2=O)cc1,13.9
8,CNC(=O)NC(C)c1c(F)cccc1Cl (stereo not drawn),50.8
9,N#Cc1ccc(N2CCCN(CCCn3cncn3)CC2)cc1,9.87
10,Cc1noc(C)c1CNC(=O)N(C1CC1)C(C)c1ccco1 (stereo not drawn),79.1
11,CCN(Cc1ccoc1)C(=O)C1CCN(C(=O)OC(C)(C)C)C1 (stereo not drawn),-12.4
12,CCOC(=O)CCNC(=O)c1nc(OCC)ccc1Cl,6.285
13,CC[C@H]1N(Cc2ccco2)CCC[C@]12CCC(=O)N2C,1.34
14,Cc1cccc2c(CCNS(=O)(=O)C3CCOC3)c[nH]c12 (stereo not drawn),39.2
15,NC(=O)COc1cccc(Cn2cccn2)c1,-24.9
16,COCCNC(=O)c1cc(C(C)C)nc(N2CCCCC2)n1,52.4
17,CCN1CCC(CC(=O)N[C@H](C(=O)O)c2cccc(F)c2F)CC1,-2.39
18,CC(=O)NC1CCN(C(=O)Nc2cccc(SC(F)F)c2)CC1,27.9
19,Cn1cnc2cc(CCC(=O)Nc3n[nH]c(C4CC4)n3)ccc21,41.5
20,CN1CCN(Cc2cn3c(n2)CN(Cc2cccnc2)CC3)CC1,30.7
21,Cc1cc(F)ccc1S(=O)(=O)NCc1[nH]ncc1Br,-3.14
22,Nc1ncc(-c2ccc(Cl)cc2)c(C2CCCNC2)n1 (stereo not drawn),31.6

row,Compound,INHIBITION [%]
1,Cc1cc(NCc2ccc(CS(N)(=O)=O)cc2)nc(C)n1,11.8
2,c1cnc(N2CCC3(COCc4cnc(-c5cccnc5)nc43)C2)nc1 (stereo not drawn),59.7
3,CN1CC2(CCN(C(=O)Cn3ncc4ccccc4c3=O)CC2)OC1=O,36.3
4,CCc1cc(-c2cc[nH]n2)nc(N2CCCC2)n1,14.6
5,CC(C)CC(=O)N1CC(=O)c2sc(Nc3ccc(F)cc3F)nc2C1,63.4
6,CC(=O)N1Cc2ccccc2OC2(CCN(C(=O)C3CCOC3)CC2)C1 (stereo not drawn),6.26
7,NC(=O)c1ccc(CNC2CC2)cc1,-30.1
8,COc1cccc(CSC=C2Nc3ccccc3S(=O)(=O)N2)c1,27.7
9,O=C(c1cc2cc(F)ccc2[nH]1)N1CCC(Nc2cccnn2)CC1,22.3
10,CN1CCN([C@H]2COC[C@@H]3CN(Cc4cccnc4)C[C@@H]32)CC1,57.9
11,O=C(O)CCc1ccc(S(=O)(=O)Nc2cnn(CC(F)(F)F)c2)cc1,28.1
12,CN(C)c1cc(C2CCCN2C(=O)c2ccc(=O)n(C)c2)ccn1 (stereo not drawn),-76.7
13,COc1ccc(-c2n[nH]cc2CN(C)Cc2ccoc2)c(F)c1,-25.8
14,CC(C)CNC(=O)c1cc(C2CC2)nc2c1c(C1CCCN1)nn2C (stereo not drawn),30
15,CCn1ccnc1CN1CCN(c2ncnc3ccsc23)CC1,-50.7
16,CC(C)n1nc(Cn2cccc2)c2c1CN(C1CCOCC1)C2,23.3
17,O=C(CC1CC1)N1CCC2(CCCN(c3ncccn3)C2)CC1,52
18,CC(C)Cc1nc(CN(C)CCOc2ccccc2F)no1,34.7
19,CN1CC(c2ccccc2)CC12CCN(C(=O)c1ccc(Cl)cc1)CC2 (stereo not drawn),37.6
20,Cc1nonc1CN(C)Cc1cnn(-c2ccc(Cl)cc2)c1,-8.58
21,CCOCC(=O)N1Cc2nccn2CC(CN2CCCC2)C1 (stereo not drawn),34.6
22,COCCn1cnc2c(F)cc(Br)cc2c1=O,47.4

row,Compound,INHIBITION [%]
1,O=C(NCCCn1cccn1)N1CCCC1c1cccs1 (stereo not drawn),25.2
2,COC(=O)c1cccn1C1CCN(CC(=O)NC2CCCCC2)CC1,43.7
3,COc1cccc(-c2n[nH]cc2CNC2CCN(C(C)C)CC2)c1,-59.5
4,COCCN1CCC12CCN(C(=O)c1ccc(C)nc1)C2 (stereo not drawn),54.8
5,Cc1noc([C@@H]2CCO[C@@H]3CCN(Cc4cccs4)C[C@@H]32)n1,24.1
6,CS(=O)(=O)CCCC(=O)Nc1cc(Cl)c(Cl)cn1,15.7
7,O=S(=O)(c1cccnc1)N1CCN(CC(O)c2ccccc2)CC1 (stereo not drawn),83.4
8,CN(Cc1cscn1)C(=O)C(c1ccccc1)N1CCSCC1 (stereo not drawn),60.3
9,CCN(CC)Cc1nc2c(o1)CN(C(=O)c1ccc3[nH]ccc3c1)C2,0.804
10,Fc1cccc(C2CCCN2Cc2nnnn2C2CC2)c1 (stereo not drawn),31.1
11,COC[C@@]12CCC[C@@H]1CN(C(=O)COC1CCCC1)C2,32.5
12,CC(C)(C)OCC1CN(Cc2cccs2)S(=O)(=O)c2cnccc2O1 (stereo not drawn),10.9
13,Cn1ncc2c(=O)[nH]c(CN3CCCC3c3ccsc3)nc21 (stereo not drawn),-19.6
14,CC(OCC1CC1)C(=O)N1CCCN(Cc2cscn2)CC1 (stereo not drawn),11.67
15,CCc1oc(C(=O)N[C@@H]2c3ccccc3C[C@@H]2O)cc1C,12.9
16,COCCN(CC(C)C)C(=O)c1cccc(Nc2cnccn2)c1,46.6
17,CCOCCCNC(=O)C(NC(=O)Cc1cccs1)c1ccc(C)cc1 (stereo not drawn),54
18,CN1CC(=O)N(c2ccccc2)CC12CCN(Cc1nccs1)C2 (stereo not drawn),-35.9
19,CC(Cn1cncn1)NCc1ccc2nonc2c1 (stereo not drawn),12
20,COCCCNC(=O)CN(C)C(=O)CN(C)c1ccc(C#N)cn1,-12.1
21,CCNc1cc2c(nn1)CCN(C(=O)c1cccc(CSC)c1)C2,37.3
22,NC(=O)C1CCN(C(=O)CCn2ccc3ccc(F)cc32)CC1,33

row,Compound,INHIBITION [%]
1,CCCn1nccc1NC(=O)CN1CCc2c(nc(C3CC3)n2C)C1,5.7
2,CN(C)CC(=O)N1CCC2(CC1)CN(c1ncccn1)CCO2,83.5
3,CCSCCNC(=O)c1ccc(S(=O)(=O)N2C[C@H]3C[C@@H]2CN3)cc1,9.91
4,COc1ccc(-c2c(C(C)C)nn3c(=N)c(C#N)n[nH]c23)cc1,53.1
5,CN1CCN(C2CCN(CCOc3cccc(F)c3)CC2)C1=O,5.9
6,O=C(Cc1cccs1)N1CC[C@H]2[C@@H]1CCC(=O)N2c1cccnc1,30.7
7,COCC1CN(Cc2ccc(F)cc2)Cc2nn(C)cc21 (stereo not drawn),8.93
8,CC(C)CNC(=O)CNC(=O)c1nc(Cc2c(Cl)cccc2Cl)no1,41
9,COCC(=O)N1CC(=O)c2sc(Nc3ccc(F)cc3F)nc2C1,53
10,Cc1cc(NC(=O)CN2CCn3c(nnc3C(C)C)C2)no1,63.9
11,Cc1ccc(CN2CCC3(CCCN(Cc4ccc(F)c(F)c4)C3)C2)o1 (stereo not drawn),54.7
12,COC(=O)c1ccc(N(C(=O)c2cc(Cl)ccn2)C(C)C)c(C)c1,19.4
13,O=C(c1cc2cc(F)ccc2[nH]1)N1CCCCC1Cn1cccn1 (stereo not drawn),-12.2
14,CSCC(C)NS(=O)(=O)c1ccc(C)c(N(C)C)c1 (stereo not drawn),-37.7
15,O=C(Nc1ccccc1)c1cc2n(n1)CCCN(C(=O)N1CCCC1)C2,35
16,Nc1ccnn1C1CCN(Cc2ccccc2)C1 (stereo not drawn),43.1
17,CCn1cnnc1CNC(=O)N1CCN(c2ccccc2O)CC1,36.1
18,O=C(O)c1csc(NCCc2ccccc2)n1,34.2
19,O=C(COc1ccccc1F)NCC(O)(c1ccccc1)C1CC1 (stereo not drawn),-22.7
20,O=C(CCc1cccnc1)N1CCCCC1c1ccn2ccnc2n1 (stereo not drawn),45.6
